PubChem BioAssay (EPA / NIEHS)
Results filed as inconclusive are left out. The source holds several records for some structures; these can differ, active in one and inactive in another. The source made the active and inactive calls. Rule for the calls: active = hit-call score of the fitted dose curve at least 0.9, where 1 is the maximum; inconclusive = response in the unintended direction; inactive = score below 0.9.

Legend:
[1] = TOX21_p53_BLA_p2_viability: Viability Assessment in the Tox21 HCT-116 p53 Agonism Beta-lactamase Assay, Phase 2 (AID 2283591);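 note: actives lower the ATP signal meaning cytotoxicity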
How it was run: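 HCT116 p53-bla cells, 4000/well, dosed after 5 h plating (217-fold dilution of DMSO stocks) and incubated 16 h at 37C. Viability taken as cellular ATP by CellTiter-Glo luminescence after 30 min RT; signal loss marks cytotoxicity.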

[2] = target: Cellular tumor antigen p53 (Homo sapiens) (UniProt P04637); test: TOX21_p53_BLA_p2_ratio: Tox21 HCT-116 p53 Agonism Beta-lactamase Assay, Ratio, Phase 2 (AID 2283592)
Sequence of Cellular tumor antigen p53 (Homo sapiens) (P04637 whole entry, looked up): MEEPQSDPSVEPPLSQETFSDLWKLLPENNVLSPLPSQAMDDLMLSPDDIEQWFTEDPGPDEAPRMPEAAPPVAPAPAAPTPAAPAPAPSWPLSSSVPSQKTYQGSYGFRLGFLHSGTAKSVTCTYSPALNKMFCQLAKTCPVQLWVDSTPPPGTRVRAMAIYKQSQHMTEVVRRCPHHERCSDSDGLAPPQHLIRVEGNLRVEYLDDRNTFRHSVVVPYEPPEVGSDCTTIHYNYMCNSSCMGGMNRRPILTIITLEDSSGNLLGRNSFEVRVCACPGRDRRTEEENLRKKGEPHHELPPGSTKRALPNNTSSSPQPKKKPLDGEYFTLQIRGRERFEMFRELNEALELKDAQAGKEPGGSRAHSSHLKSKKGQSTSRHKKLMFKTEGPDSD
How it was run: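 Readout: blue/green (460/530 nm) FRET emission ratio after 2 h CCF4-AM loading at room temperature, excitation 405 nm. HCT116 p53 bla cells, 16 h compound exposure at 37C, 5% CO2; agonist direction fitted against DMSO baseline.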

[3] = TOX21_p53_BLA_p3_viability: Viability Assessment in the Tox21 HCT-116 p53 Agonism Beta-lactamase Assay, Phase 3 (AID 2283593);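 note: cells exposed to compound for 16 h before reading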
How it was run: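 HCT116 cells, 4000/well, dosed 5 h after plating by pin transfer (217-fold dilution from DMSO stock) and incubated 16 h at 37C, 5% CO2. Viability read as ATP luminescence with CellTiter-Glo after 30 min at room temperature.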

[4] = TOX21_p53_BLA_p4_viability: Viability Assessment in the Tox21 HCT-116 p53 Agonism Beta-lactamase Assay, Phase 4 (AID 2283597);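 note: hits lower the luminescence signal meaning cytotoxicity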
How it was run: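 ATP content by CellTiter-Glo luminescence, 30 min RT, read after the beta-lactamase ratio step. Cells: HCT116, 4000/well, compound added after 5 h, exposure 16 h at 37C. Signal loss = reduced viability.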

[5] = target: Cellular tumor antigen p53 (Homo sapiens) (UniProt P04637); test: TOX21_p53_BLA_p5_ratio: Tox21 HCT-116 p53 Agonism Beta-lactamase Assay, Ratio, Phase 5 (AID 2283599)
How it was run: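 HCT-116 p53-bla cells (4000/well) plated 5 h, dosed with compound (217-fold DMSO dilution) for 16 h at 37 C; CCF4-AM substrate 2 h at room temperature. Activity is the 460/530 nm emission ratio (405 nm excitation), fitted in gain-of-signal direction versus DMSO.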

[6] = TOX21_p53_BLA_p5_viability: Viability Assessment in the Tox21 HCT-116 p53 Agonism Beta-lactamase Assay, Phase 5 (AID 2283600)
How it was run: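 ATP luminescence (CellTiter-Glo, 30 min, RT) served as the viability read-out, with loss of signal indicating cytotoxicity. Compounds in DMSO were pinned at a 217-fold dilution onto 4000 cells/well and incubated 16 h, 37C.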

[7] = target: Cellular tumor antigen p53 (Homo sapiens) (UniProt P04637); test: TOX21_p53_BLA_p4_ratio: Tox21 HCT-116 p53 Agonism Beta-lactamase Assay, Ratio, Phase 4 (AID 2283601)
How it was run: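 HCT-116 p53 beta-lactamase reporter cells (4000/well) preincubated 5 h, then compound (217-fold dilution of DMSO stock) for 16 h at 37C. CCF4-AM substrate added 2 h at room temperature; 460/530 nm emission ratio fitted upward versus DMSO.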

[8] = target: Cellular tumor antigen p53 (Homo sapiens) (UniProt P04637); test: TOX21_p53_BLA_p3_ratio: Tox21 HCT-116 p53 Agonism Beta-lactamase Assay, Ratio, Phase 3 (AID 2283596)
How it was run: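 Cells were seeded at 4000/well, rested 5 h at 37C, then dosed with DMSO compound solutions (217-fold dilution) for 16 h. CCF4-AM substrate was loaded for 2 h at room temperature, and the 460/530 nm emission ratio was fitted for gain of signal versus DMSO.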

Measured: AC50

Cc1cc(C)nc(NS(=O)(=O)c2ccc(N)cc2)n1
not listed: [8]
inactive: all other assays above

CSCCC=O
not listed: [4]
inactive: all other assays above

O=C(Nc1ccc2c(c1)Cc1ccccc1-2)C(F)(F)F
inactive: all assays above

COCCOCCOCCO
not listed: [4]
inactive: all other assays above

COC(C)(C)CCO
inactive: [1] | [2] | [5] | [6] | [7]

C1CCCCC1
inactive: [1] | [4] | [5] | [6] | [7]

COCCc1ccc(OCC(O)CNC(C)C)cc1 (stereo unspecified)
inactive: [2] | [8] | [5] | [7]

CCCCCCC(CO)CCCC (stereo unspecified)
inactive: [2] | [5] | [7]

Cc1ccc(S(=O)(=O)Oc2ccc(N=Nc3ccc(-c4ccc(N=Nc5c(O)ccc6cc(S(=O)(=O)O)cc(S(=O)(=O)O)c56)c(C)c4)cc3C)cc2)cc1
not listed: [1]
inactive: all other assays above

CS(C)=O
not listed: [1]
inactive: all other assays above

Cc1ccc(OC(=O)c2ccccc2O)cc1
inactive: [2] | [3] | [8] | [5] | [6]

CCCCCCCCCCCCCCCC(=O)OC/C=C(C)/C=C/C=C(C)/C=C/C1=C(C)CCCC1(C)C
inactive: [1] | [3] | [8] | [6] | [7]

COc1ccc(N)c([N+](=O)[O-])c1
inactive: [3] | [8] | [5] | [6] | [7]

c1ccc(Oc2ccccc2)cc1
not listed: [1] | [6]
inactive: all other assays above

CC(C)C[C@H](NC(=O)OCC1c2ccccc2-c2ccccc21)C(=O)O
inactive: [2] | [4] | [5] | [6]

C=C(C)C(=O)OCCOC1CC2CC1C1C=CCC21 (stereo unspecified)
not listed: [1] | [7]
inactive: all other assays above

CC(C)CC(C)CC(O)CC(C)C (stereo unspecified)
not listed: [1]
inactive: all other assays above

Cc1ccc(C)o1
inactive: [1] | [3] | [5] | [7]

C[N+](C)(C)CCCCCC[N+](C)(C)C
inactive: [2] | [4] | [5] | [7]

CC/C=C\CCOC(=O)CC
inactive: [3] | [8] | [5] | [7]

CCC(=O)O[C@@H]1C[C@H]2CC[C@]1(C)C2(C)C
inactive: [8] | [5] | [7]

C[C@H]1C[C@@H](O)CC(C)(C)C1
inactive: [2] | [8] | [5] | [7]

CCc1ncc(C)[nH]1
not listed: [2] | [3]
inactive: all other assays above

C[C@H](CCC(=O)NCC(=O)O)[C@H]1CC[C@H]2[C@@H]3[C@H](O)C[C@@H]4C[C@H](O)CC[C@]4(C)[C@H]3C[C@H](O)[C@]12C
not listed: [2] | [3]
inactive: all other assays above

CC(C)c1ccccc1O
inactive: [2] | [3] | [8] | [4] | [6]

COC(CC(C)CCCC(C)(C)O)OC (stereo unspecified)
inactive: [1] | [4] | [5] | [7]

Nc1ccn([C@H]2CS[C@@H](CO)O2)c(=O)n1
inactive: [2] | [5] | [7]

CC(C)CCCCCCCCCCCCCCC(=O)O
inactive: [2] | [3] | [8] | [5] | [7]

Cc1ccc(S(N)(=O)=O)cc1
inactive: [2] | [3] | [8] | [5] | [7]

OCC(O)c1ccccc1 (stereo unspecified)
inactive: [2] | [3] | [4] | [5] | [7]

c1ccc2cc(Nc3ccc(Nc4ccc5ccccc5c4)cc3)ccc2c1
inactive: [2] | [3] | [8] | [4] | [5] | [6] | [7]
active: [8] 73.5 µM

FC(F)(F)COCC(F)(F)F
not listed: [1] | [4]
inactive: all other assays above

CCCOC(=O)c1c(Cl)c(Cl)c(Cl)c(Cl)c1C(=O)OCCC
inactive: [2]
